# According to article PMC7862700, “An all-to-all approach to the identification of sequence-specific readers for epigenetic DNA modifications on cytosine”:
# Columns and labels:
# Experiment in all cases: DAPPL (digital affinity profiling via proximity ligation, sequencing); 10 mM Tris-HCl pH 7.5, 50 mM NaCl, 1 mM DTT, 4% glycerol, room temperature, 30 min; GST-TFs on glutathione beads, 16-mer random dsDNA library, 0.1% formaldehyde crosslink after washing; high values mean tight binding
# FLI1 = biological target: T1, FLI1 (Homo sapiens, UniProt Q01543 1-452); details: protein: recombinant; tags: N-terminal GST; dsDNA, one strand shown
# T1 sequence: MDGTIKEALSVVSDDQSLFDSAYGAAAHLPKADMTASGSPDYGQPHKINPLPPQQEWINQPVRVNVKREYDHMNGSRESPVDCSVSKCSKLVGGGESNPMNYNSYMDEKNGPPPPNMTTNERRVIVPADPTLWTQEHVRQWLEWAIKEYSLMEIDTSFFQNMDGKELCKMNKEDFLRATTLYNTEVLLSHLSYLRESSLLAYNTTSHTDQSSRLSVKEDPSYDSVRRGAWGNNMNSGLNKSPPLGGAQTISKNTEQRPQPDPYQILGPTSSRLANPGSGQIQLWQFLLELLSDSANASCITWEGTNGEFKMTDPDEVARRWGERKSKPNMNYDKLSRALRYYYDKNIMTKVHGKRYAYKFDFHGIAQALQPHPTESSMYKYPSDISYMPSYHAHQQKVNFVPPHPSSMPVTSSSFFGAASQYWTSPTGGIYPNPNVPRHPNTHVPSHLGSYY
# In short: (§1)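 Sequencing on an Illumina NextSeq500 followed washing, crosslinking with 0.1% formaldehyde, proximity ligation (BsaI/T4 ligase, 1 h, 37 °C) and PCR amplification of pools that had been incubated for 30 min at room temperature with 200 nmole of a random double-stranded 16-mer DNA library in Tris/NaCl/DTT/glycerol buffer. Each pool held DNA-barcoded human transcription factors, expressed in yeast as GST fusions and captured on glutathione beads, plus a tag-only sample. Binding signal is a hexamer's read frequency for a factor divided by its frequency in the tag-only sample.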
# ELK1 = biological target: T2, ELK1 (Homo sapiens, UniProt P19419 1-428); details: protein: recombinant; tags: N-terminal GST; dsDNA, one strand shown
# T2 sequence: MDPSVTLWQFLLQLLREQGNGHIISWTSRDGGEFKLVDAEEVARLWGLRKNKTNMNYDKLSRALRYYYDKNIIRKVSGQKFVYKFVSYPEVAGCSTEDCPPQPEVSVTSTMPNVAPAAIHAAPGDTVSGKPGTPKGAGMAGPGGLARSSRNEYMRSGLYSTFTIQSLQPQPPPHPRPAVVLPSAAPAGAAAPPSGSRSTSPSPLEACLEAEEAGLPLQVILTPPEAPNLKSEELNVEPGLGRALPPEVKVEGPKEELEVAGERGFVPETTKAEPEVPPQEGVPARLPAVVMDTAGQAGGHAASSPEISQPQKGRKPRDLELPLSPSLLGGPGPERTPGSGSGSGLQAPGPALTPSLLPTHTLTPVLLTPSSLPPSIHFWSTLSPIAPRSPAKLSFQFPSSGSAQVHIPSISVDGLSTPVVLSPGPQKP
# In short: as §1
# GABPA = biological target: T3, GABPA (Homo sapiens, UniProt Q06546 1-454); details: protein: recombinant; tags: N-terminal GST; dsDNA, one strand shown
# T3 sequence: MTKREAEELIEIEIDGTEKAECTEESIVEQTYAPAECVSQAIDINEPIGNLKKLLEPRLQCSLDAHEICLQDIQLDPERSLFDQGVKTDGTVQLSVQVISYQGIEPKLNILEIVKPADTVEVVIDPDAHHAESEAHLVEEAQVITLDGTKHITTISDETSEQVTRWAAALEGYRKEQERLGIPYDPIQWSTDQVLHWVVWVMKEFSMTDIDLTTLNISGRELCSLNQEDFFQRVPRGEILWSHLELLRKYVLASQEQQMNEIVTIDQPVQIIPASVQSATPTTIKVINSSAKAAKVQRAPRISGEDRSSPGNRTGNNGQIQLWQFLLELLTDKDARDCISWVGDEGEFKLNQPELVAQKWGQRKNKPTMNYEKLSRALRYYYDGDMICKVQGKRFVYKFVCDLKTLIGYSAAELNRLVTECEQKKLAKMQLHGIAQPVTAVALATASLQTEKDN
# In short: as §1
# ERG = biological target: T4, ERG (Homo sapiens, UniProt P11308 1-479); details: protein: recombinant; tags: N-terminal GST; dsDNA, one strand shown
# T4 sequence: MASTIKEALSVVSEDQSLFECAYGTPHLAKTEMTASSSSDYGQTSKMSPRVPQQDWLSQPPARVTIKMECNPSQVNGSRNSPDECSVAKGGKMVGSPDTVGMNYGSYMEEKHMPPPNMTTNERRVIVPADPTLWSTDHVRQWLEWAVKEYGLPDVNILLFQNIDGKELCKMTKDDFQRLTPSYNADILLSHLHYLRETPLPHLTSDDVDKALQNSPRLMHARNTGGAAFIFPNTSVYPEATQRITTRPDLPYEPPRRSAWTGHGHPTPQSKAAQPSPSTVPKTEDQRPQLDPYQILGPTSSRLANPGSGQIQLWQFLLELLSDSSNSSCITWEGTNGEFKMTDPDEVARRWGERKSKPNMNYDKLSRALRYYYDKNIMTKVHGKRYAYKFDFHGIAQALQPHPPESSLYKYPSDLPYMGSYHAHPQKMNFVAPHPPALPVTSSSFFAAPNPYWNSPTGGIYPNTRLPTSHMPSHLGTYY
# In short: as §1
# ELF1 = ELF1 (Homo sapiens, UniProt P32519 1-619); details: protein: recombinant; tags: N-terminal GST; dsDNA, one strand shown
# In short: as §1
# EHF = biological target: T5, EHF (Homo sapiens, UniProt Q9NZC4 1-300); details: protein: recombinant; tags: N-terminal GST; dsDNA, one strand shown
# T5 sequence: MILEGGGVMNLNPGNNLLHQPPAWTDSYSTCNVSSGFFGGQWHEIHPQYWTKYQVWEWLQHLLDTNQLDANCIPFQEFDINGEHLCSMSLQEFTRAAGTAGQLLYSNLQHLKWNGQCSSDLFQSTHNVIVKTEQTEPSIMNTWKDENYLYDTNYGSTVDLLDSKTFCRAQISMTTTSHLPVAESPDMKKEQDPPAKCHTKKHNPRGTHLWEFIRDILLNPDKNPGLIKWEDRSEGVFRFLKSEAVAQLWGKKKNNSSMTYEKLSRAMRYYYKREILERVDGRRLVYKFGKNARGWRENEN
# In short: as §1
# SPI1 = SPI1 (Homo sapiens, UniProt P17947 1-270); details: protein: recombinant; tags: N-terminal GST; dsDNA, one strand shown
# In short: as §1
# SPIB = SPIB (Homo sapiens, UniProt Q01892 1-262); details: protein: recombinant; tags: N-terminal GST; dsDNA, one strand shown
# In short: as §1
# ELK3 = biological target: T6, ELK3 (Homo sapiens, UniProt P41970 1-407); details: protein: recombinant; tags: N-terminal GST; dsDNA, one strand shown
# T6 sequence: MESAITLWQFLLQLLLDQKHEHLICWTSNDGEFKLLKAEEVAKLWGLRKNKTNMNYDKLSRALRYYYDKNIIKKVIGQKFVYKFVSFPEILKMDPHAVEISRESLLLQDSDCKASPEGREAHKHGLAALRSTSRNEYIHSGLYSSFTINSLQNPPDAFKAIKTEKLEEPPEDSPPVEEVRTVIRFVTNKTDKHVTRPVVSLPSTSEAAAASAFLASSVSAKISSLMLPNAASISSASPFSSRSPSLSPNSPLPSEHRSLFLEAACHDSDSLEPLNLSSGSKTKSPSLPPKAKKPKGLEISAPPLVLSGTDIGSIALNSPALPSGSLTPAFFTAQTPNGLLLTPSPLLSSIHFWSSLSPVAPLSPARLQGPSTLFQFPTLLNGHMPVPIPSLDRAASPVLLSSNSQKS
# In short: as §1
# FEV = biological target: T7, FEV (Homo sapiens, UniProt Q99581 1-238); details: protein: recombinant; tags: N-terminal GST; dsDNA, one strand shown
# T7 sequence: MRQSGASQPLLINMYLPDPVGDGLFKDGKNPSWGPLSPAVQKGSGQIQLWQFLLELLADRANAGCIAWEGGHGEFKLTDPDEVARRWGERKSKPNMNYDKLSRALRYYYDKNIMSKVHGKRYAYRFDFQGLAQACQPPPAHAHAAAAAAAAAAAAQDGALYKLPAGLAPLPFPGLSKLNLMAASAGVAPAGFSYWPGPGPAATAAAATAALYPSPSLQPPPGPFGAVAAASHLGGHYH
# In short: as §1
# ETV5 = ETV5 (Homo sapiens, UniProt P41161 1-510); details: protein: recombinant; tags: N-terminal GST; dsDNA, one strand shown
# In short: as §1
# HSF1 = HSF1 (Homo sapiens, UniProt Q00613 1-529); details: protein: recombinant; tags: N-terminal GST; chain copies: 3; dsDNA, one strand shown
# In short: as §1
# SPIC = biological target: T8, SPIC (Homo sapiens, UniProt Q8N5J4 1-248); details: protein: recombinant; tags: N-terminal GST; dsDNA, one strand shown
# T8 sequence: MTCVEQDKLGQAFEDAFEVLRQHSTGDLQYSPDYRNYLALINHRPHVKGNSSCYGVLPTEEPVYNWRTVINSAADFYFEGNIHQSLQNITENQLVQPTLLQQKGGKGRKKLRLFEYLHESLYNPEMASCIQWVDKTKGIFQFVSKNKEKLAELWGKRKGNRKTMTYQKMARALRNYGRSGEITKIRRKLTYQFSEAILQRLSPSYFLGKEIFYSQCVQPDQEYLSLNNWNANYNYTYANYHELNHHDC
# In short: as §1
# ELF4 = ELF4 (Homo sapiens, UniProt Q99607 1-663); details: protein: recombinant; tags: N-terminal GST; dsDNA, one strand shown
# In short: as §1
# ELK4 = biological target: T9, ELK4 (Homo sapiens, UniProt P28324-2 1-405); details: protein: recombinant; tags: N-terminal GST; dsDNA, one strand shown
# T9 sequence: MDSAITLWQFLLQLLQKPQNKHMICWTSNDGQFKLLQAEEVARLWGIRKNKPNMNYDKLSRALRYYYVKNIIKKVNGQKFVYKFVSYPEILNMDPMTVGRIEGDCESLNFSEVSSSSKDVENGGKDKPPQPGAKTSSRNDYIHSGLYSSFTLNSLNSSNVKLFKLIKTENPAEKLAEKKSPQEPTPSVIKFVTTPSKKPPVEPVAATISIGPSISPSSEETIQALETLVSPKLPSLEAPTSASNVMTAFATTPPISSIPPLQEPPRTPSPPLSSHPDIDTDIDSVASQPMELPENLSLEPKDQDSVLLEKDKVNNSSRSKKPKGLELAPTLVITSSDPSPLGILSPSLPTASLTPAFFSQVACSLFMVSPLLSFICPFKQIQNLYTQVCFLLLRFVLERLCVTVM
# In short: as §1
# ETV2 = biological target: T10, ETV2 (Homo sapiens, UniProt O00321 1-342); details: protein: recombinant; tags: N-terminal GST; dsDNA, one strand shown
# T10 sequence: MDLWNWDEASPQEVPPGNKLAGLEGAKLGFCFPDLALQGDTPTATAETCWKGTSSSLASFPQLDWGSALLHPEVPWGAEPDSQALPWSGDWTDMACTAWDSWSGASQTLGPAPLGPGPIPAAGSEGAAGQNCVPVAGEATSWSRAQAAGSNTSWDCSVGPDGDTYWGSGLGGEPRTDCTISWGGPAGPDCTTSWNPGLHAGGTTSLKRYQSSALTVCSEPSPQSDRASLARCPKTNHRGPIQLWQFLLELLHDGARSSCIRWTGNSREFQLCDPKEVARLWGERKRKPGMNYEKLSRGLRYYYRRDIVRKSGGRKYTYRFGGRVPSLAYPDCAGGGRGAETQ
# In short: as §1
# ELF3 = biological target: T11, ELF3 (Homo sapiens, UniProt P78545 1-371); details: protein: recombinant; tags: N-terminal GST; dsDNA, one strand shown
# T11 sequence: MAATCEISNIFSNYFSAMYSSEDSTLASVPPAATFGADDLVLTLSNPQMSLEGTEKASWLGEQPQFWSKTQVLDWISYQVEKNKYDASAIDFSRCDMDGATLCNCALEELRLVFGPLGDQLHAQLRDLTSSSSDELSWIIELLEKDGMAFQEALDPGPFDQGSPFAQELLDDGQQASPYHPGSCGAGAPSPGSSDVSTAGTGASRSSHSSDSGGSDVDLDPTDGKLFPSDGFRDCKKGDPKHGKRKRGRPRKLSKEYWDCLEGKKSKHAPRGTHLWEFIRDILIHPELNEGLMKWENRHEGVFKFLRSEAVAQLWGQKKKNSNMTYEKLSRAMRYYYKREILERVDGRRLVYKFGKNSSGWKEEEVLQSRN
# In short: as §1
# CRX = CRX (Homo sapiens, UniProt O43186 1-299); details: protein: recombinant; tags: N-terminal GST; dsDNA, one strand shown
# In short: as §1
# ETV1 = ETV1 (Homo sapiens, UniProt P50549 1-477); details: protein: recombinant; tags: N-terminal GST; dsDNA, one strand shown
# In short: as §1
# ELF4, sequence (Q99607 whole entry): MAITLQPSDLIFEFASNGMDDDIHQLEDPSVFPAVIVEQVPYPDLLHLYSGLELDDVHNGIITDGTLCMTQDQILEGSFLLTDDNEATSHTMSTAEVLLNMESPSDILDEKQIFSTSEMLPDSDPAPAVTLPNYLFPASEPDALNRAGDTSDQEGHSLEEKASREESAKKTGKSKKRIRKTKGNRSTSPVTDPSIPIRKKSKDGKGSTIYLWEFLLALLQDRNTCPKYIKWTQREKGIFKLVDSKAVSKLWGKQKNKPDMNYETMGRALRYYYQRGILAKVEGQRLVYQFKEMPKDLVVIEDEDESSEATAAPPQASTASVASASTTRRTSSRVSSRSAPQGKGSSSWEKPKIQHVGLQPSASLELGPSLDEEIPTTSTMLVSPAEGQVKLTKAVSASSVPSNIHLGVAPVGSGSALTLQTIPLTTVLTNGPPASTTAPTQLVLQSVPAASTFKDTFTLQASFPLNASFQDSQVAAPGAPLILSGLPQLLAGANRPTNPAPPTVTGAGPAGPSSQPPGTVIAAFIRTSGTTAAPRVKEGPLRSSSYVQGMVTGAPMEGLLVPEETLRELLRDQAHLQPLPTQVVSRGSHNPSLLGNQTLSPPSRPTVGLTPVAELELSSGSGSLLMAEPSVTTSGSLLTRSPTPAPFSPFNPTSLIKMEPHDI
# ETV1, sequence (P50549 whole entry): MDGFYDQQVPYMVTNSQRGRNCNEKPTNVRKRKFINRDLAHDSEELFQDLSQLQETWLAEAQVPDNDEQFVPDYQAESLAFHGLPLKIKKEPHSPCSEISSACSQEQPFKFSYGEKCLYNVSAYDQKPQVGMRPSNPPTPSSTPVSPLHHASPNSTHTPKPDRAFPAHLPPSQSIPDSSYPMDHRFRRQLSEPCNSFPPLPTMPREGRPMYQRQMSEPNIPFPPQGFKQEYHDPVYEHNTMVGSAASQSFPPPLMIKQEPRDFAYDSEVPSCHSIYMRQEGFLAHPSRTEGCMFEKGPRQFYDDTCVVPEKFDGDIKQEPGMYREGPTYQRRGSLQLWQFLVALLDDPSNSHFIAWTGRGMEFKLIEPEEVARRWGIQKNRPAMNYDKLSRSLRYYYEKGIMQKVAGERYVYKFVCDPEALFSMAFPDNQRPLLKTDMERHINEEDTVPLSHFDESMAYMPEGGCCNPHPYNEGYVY
# HSF1, sequence (Q00613 whole entry): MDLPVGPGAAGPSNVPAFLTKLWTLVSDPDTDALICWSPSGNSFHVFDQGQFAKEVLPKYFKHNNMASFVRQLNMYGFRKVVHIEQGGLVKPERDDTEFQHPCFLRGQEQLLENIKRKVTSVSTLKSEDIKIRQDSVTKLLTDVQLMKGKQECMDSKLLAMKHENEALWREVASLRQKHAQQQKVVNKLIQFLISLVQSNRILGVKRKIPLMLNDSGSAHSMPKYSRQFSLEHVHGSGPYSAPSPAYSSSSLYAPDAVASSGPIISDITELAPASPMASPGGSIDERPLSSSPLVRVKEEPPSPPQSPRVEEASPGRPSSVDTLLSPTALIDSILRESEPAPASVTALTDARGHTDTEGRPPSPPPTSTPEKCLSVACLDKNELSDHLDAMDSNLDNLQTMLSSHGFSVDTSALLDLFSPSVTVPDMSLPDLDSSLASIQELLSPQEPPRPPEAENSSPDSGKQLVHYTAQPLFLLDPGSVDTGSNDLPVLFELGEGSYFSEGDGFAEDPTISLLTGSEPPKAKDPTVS
# SPIB, sequence (Q01892 whole entry): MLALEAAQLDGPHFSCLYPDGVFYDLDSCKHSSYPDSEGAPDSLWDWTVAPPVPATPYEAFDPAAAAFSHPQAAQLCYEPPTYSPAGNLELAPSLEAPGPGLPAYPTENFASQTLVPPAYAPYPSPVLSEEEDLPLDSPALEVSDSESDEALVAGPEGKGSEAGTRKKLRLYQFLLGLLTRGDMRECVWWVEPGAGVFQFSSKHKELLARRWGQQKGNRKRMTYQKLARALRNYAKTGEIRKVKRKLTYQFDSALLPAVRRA
# ELF1, sequence (P32519 whole entry): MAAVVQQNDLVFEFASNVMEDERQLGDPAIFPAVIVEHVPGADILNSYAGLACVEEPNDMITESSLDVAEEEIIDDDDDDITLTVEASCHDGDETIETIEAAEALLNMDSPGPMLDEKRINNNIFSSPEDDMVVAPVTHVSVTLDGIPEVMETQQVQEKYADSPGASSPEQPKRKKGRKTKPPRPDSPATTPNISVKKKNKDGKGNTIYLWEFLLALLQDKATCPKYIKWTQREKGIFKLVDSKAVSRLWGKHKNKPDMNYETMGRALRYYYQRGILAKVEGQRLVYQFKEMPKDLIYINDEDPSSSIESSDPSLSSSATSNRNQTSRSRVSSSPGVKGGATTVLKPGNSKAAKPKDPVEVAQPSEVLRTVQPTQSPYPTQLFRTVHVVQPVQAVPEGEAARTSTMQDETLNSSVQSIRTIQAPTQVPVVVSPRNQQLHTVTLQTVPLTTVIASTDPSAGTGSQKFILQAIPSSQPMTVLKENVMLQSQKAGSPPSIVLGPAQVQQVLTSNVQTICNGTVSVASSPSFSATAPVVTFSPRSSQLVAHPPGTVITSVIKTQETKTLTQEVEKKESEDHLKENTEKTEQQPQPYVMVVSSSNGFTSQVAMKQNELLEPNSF
# ETV5, sequence (P41161 whole entry): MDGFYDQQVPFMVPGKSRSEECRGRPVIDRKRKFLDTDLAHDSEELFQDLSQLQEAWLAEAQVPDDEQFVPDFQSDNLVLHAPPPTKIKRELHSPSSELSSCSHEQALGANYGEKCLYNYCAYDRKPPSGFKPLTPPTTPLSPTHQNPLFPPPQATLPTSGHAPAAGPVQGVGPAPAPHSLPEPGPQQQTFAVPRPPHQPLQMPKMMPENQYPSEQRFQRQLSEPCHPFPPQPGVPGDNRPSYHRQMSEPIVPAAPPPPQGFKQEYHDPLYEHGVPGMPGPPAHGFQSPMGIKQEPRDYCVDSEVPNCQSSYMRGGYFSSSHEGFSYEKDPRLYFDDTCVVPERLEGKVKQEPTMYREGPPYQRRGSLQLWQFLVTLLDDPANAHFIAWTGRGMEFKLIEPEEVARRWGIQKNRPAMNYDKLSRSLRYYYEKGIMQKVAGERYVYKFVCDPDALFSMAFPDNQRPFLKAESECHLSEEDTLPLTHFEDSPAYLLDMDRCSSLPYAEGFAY
# CRX, sequence (O43186 whole entry): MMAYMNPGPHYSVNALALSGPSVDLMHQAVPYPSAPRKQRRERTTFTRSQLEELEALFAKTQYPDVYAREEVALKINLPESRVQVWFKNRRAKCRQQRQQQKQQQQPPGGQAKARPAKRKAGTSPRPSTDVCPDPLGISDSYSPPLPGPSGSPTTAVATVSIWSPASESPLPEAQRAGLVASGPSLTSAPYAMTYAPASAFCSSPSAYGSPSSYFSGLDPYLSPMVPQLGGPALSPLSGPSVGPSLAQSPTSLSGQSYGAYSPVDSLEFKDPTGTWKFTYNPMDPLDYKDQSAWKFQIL
sequence,measurement,setting,value
ATCACC,binding signal,FLI1,"1.17 fold enrichment (6-mer frequency, TF over GST control)"
same,binding signal,ELK1,"1.18 fold enrichment (6-mer frequency, TF over GST control)"
same,binding signal,GABPA,"1.13 fold enrichment (6-mer frequency, TF over GST control)"
same,binding signal,ERG,"1.14 fold enrichment (6-mer frequency, TF over GST control)"
same,binding signal,ELF1,"1.19 fold enrichment (6-mer frequency, TF over GST control)"
same,binding signal,EHF,"1.1 fold enrichment (6-mer frequency, TF over GST control)"
same,binding signal,SPI1,"1.11 fold enrichment (6-mer frequency, TF over GST control)"
same,binding signal,SPIB,"1.03 fold enrichment (6-mer frequency, TF over GST control)"
same,binding signal,ELK3,"1.27 fold enrichment (6-mer frequency, TF over GST control)"
same,binding signal,FEV,"1.09 fold enrichment (6-mer frequency, TF over GST control)"
same,binding signal,ETV5,"1.11 fold enrichment (6-mer frequency, TF over GST control)"
same,binding signal,HSF1,"1.05 fold enrichment (6-mer frequency, TF over GST control)"
same,binding signal,SPIC,"1.1 fold enrichment (6-mer frequency, TF over GST control)"
same,binding signal,ELF4,"1.22 fold enrichment (6-mer frequency, TF over GST control)"
same,binding signal,ELK4,"1.07 fold enrichment (6-mer frequency, TF over GST control)"
same,binding signal,ETV2,"1.03 fold enrichment (6-mer frequency, TF over GST control)"
same,binding signal,ELF3,"1.17 fold enrichment (6-mer frequency, TF over GST control)"
same,binding signal,CRX,"1.14 fold enrichment (6-mer frequency, TF over GST control)"
same,binding signal,ETV1,"1.1 fold enrichment (6-mer frequency, TF over GST control)"
